# Measurements: PubChem BioAssay (NCATS)
# “And” between values parts separate entries of the source, which are not always exact repeats. Identical values can stand only once. Inconclusive results are not listed. The source made the active and inactive calls. Unless noted, calls follow the shape of the full dose curve. Numbered stars: 1 amine (or outer) side, 2 acyl side, 3 side chain; on linkers, the order of the positions; unused ones are H or OH. Bridge positions count the residues as written; N and C are the ends. Square brackets hold non-standard residues; d marks the D form. Peptide text beside a SMILES is read from it. * marks the point of attachment. ξ: configuration not given here. pTerphenylCO(4''-OnC5H11) = CCCCCOc1ccc(-c2ccc(-c3ccc(C(=O)*)cc3)cc2)cc1; ξOrn(4,5-diOH) = O=C(C(CC(O)C(O)N[*:3])N[*:1])[*:2]; ξhTyr(βξ-OH,γξ-OH) = NC(C(=O)O)C(O)C(O)c1ccc(O)cc1; ξPro(3ξ-OH,4ξ-Me) = CC1CNC(C(=O)O)C1O; Hyp = O=C(O)[CH]1C[CH](O)CN1
# Experiments:
# [1] = MultiTox-Fluor Cytotoxicity Assay - LYMP1-002 - Dead Cells (AID 960; active = well fitted curve in the direction sought with a large enough effect; an effect the other way counts as inactive or inconclusive; also: potency is read from the fitted curve at half-maximal effect; nearly all actives have a fitted effect of over 60% in size)
# How it was run: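 Cells were plated, rested 5 hr, then treated with compound dilution series for 16 hr at 37 C. After adding substrate reagent and 60 min at room temperature, dead-cell protease fluorescence gave concentration-response curves fitted by the Hill equation.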
# [2] = molecular target: Bile acid receptor (Homo sapiens) (UniProt Q96RI1); test: qHTS assay for small molecule agonists of farnesoid X receptor signaling (AID 588527); conditions: HEK293T FXR-UAS-bla, beta-lactamase ratio, 16 h; stronger effect = higher value;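 also: 0% = vehicle basal and 100% = reference agonist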
# Sequence of Bile acid receptor (Homo sapiens) (Q96RI1 whole entry, looked up): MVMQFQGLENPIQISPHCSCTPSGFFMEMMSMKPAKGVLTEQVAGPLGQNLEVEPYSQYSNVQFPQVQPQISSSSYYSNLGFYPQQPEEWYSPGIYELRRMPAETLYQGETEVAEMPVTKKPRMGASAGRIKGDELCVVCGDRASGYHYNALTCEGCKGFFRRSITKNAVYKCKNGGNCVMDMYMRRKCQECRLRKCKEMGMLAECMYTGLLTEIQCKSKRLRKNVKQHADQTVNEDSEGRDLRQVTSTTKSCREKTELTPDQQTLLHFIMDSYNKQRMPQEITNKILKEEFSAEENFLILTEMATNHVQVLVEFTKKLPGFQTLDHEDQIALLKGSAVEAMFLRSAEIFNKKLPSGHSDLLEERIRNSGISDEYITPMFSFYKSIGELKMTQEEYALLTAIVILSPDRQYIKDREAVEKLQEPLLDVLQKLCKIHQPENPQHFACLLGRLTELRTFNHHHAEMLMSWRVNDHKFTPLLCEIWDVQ
# How it was run: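 Read-out: beta-lactamase reporter fluorescence with CCF4 substrate in GeneBLAzer FXR-UAS-bla HEK293T cells, after 16 h compound exposure at 37 C. Response scaled between DMSO basal (0%) and chenodeoxycholic acid at 100 uM (100%).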
# [3] = qHTS Assay for Lipid Storage Modulators (AID 1519); conditions: Drosophila S3 cells, BODIPY lipid droplet/cell ratio, laser cytometry, cells loaded with oleic acid; as to activity change, negative = inhibition: % is scaled to controls: 0 for no effect and ±100 for the full control effect
# How it was run: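 Cells seeded at 5,000 per well were treated with compounds over a concentration series and loaded with oleic acid (400 uM, as added). Lipid droplet fluorescence (488 nm excitation, 500-530 nm channel) was read by laser-scanning cytometry and normalized to 20 uM Triacsin C.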
# [4] = molecular target: Peroxisome proliferator-activated receptor delta (Homo sapiens) (UniProt Q03181); test: qHTS assay for small molecule agonists of peroxisome proliferator-activated receptor delta signaling (AID 588534);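 also: 0% = DMSO basal wells and 100% = positive control agonist at 10 µM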
# Sequence of Peroxisome proliferator-activated receptor delta (Homo sapiens) (Q03181 whole entry, looked up): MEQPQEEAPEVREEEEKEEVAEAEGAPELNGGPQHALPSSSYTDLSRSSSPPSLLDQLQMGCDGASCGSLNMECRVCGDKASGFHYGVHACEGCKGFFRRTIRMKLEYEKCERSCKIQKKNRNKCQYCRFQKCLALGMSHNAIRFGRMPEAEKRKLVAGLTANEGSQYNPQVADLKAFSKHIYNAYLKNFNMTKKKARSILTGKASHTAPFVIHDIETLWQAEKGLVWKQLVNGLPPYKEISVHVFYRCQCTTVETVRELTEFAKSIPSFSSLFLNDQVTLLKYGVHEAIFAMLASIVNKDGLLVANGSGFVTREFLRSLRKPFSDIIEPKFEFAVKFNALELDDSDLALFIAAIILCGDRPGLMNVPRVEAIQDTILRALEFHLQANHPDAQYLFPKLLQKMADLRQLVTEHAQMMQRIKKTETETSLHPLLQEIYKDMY
# How it was run: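 Agonist-mode qHTS; reporter cells, 5 hrs 37 C pre-incubation; compound titration, 18 hrs 37 C; CCF4 dye, 2 hrs RT; fluorescence read. EC50/efficacy via Hill fit.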
# [5] = molecular target: Peroxisome proliferator-activated receptor gamma (Homo sapiens) (UniProt P37231); test: qHTS assay for small molecule agonists of peroxisome proliferator-activated receptor gamma signaling (AID 588536; active = well fitted curve in the direction sought with a large enough effect in the signal ratio, with a control signal flat, not every such curve was filed as active; the % refers to the signal ratio;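 also: 0% = DMSO basal wells and 100% = rosiglitazone at 2 µM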)
# Sequence of Peroxisome proliferator-activated receptor gamma (Homo sapiens) (P37231 whole entry, looked up): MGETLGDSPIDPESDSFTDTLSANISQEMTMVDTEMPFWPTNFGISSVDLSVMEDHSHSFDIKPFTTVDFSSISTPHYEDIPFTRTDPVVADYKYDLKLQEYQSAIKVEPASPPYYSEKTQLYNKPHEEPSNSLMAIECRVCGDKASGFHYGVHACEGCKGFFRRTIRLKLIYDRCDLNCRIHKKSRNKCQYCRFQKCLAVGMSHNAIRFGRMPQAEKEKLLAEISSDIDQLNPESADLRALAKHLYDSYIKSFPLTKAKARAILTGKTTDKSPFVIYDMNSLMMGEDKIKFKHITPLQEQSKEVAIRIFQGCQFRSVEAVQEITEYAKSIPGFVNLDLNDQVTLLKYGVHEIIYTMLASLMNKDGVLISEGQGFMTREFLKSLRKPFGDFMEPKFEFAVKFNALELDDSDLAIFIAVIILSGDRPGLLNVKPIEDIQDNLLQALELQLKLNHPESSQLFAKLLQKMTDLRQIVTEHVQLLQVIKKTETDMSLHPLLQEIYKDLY
# How it was run: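 Beta-lactamase reporter read-out: CCF4 fluorescence (ex 405, em 460/530 nm) after 2 h at RT. HEK293 GeneBLAzer cells were treated for 16 h at 37 C. Hill fits gave EC50 and efficacy versus 2 uM rosiglitazone (100%) and DMSO (0%).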
# [6] = S16 Schwann cell PMP22 intronic element firefly luciferase assay (AID 624032; active = well fitted curve in the direction sought with a large enough effect; an effect the other way counts as inactive or inconclusive; also: potency is read from the fitted curve at half-maximal effect; nearly all actives have a fitted effect of over 30% in size)
# How it was run: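 Rat S16 Schwann cells stably carrying a PMP22 intronic element-driven Fluc reporter were seeded overnight, then exposed to compounds for 24 h at 37 °C. Luminescence was normalized to PTC124 (positive control) and DMSO (0% activity).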
# [7] = qHTS assay for small molecule agonists of the antioxidant response element (ARE) signaling pathway (AID 651741; active = well fitted activation curve with a large enough effect in the signal ratio; the % refers to the signal ratio; also: potency is read from the fitted curve at half-maximal effect)
# How it was run: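 Reporter: beta-lactamase under ARE, stably in HepG2. Exposure: 16 h, 37 C, compounds delivered in DMSO by pin tool after 5 h cell preincubation. Readout: FRET substrate fluorescence after 2 h at RT.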
# [8] = qHTS assay for small molecule agonists of the antioxidant response element (ARE) signaling pathway measured by Nrf2-dependant transcriptional activity (AID 720636; active = well fitted curve in the direction sought with a large enough effect in the repeat runs; an effect the other way counts as inactive or inconclusive;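 also: HepG2 cells with an ARE-driven luciferase reporter; % of control where 0% means no effect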)
# How it was run: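 Attachment 6 hr at 37 C, then compound versus DMSO vehicle for 16 hr in ARE-luc HepG2 cells (1% dialyzed FBS); luminescence recorded 30 min after ONE-Glo addition at room temperature.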
# [9] = qHTS Assay for Identifying Gametocytocidal Compounds (AID 743244; active = well fitted curve in the direction sought with a large enough effect; an effect the other way counts as inactive or inconclusive; also: potency is read from the fitted curve at half-maximal effect); conditions: P. falciparum 3D7 stage III-V gametocytes, alamarBlue, 72 h
# How it was run: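 Late gametocytes (III–V), P. falciparum 3D7; 72 h drug, then 24 h alamarBlue; resazurin reduction read by fluorescence.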
# [10] = Confirmatory qHTS for VERO E6 Cytotoxicity Assay: Counterscreen for SARS-CoV-2 CPE Assay (AID 1508605); also: % is scaled to controls: 0 for no effect and ±100 for the full control effect; nearly all actives have a fitted effect of over 60% in size
# [11] = molecular target: Cytochrome P450 2D6 (Homo sapiens) (UniProt P10635); test: Cytochrome P450 family 2 subfamily D member 6 (CYP2D6) small molecule antagonists: luciferase biochemical (cell-free) qHTS assay (AID 1645840; active = well fitted curve in the direction sought with a large enough effect in the repeat runs; an effect the other way counts as inactive or inconclusive; also: nearly all actives have a fitted effect of over 55% in size; also: potency is read from the fitted curve at half-maximal effect; as to activity change, negative = inhibition: % is scaled to controls: 0 for no effect and ±100 for the full control effect)
# Sequence of Cytochrome P450 2D6 (Homo sapiens) (P10635 whole entry, looked up): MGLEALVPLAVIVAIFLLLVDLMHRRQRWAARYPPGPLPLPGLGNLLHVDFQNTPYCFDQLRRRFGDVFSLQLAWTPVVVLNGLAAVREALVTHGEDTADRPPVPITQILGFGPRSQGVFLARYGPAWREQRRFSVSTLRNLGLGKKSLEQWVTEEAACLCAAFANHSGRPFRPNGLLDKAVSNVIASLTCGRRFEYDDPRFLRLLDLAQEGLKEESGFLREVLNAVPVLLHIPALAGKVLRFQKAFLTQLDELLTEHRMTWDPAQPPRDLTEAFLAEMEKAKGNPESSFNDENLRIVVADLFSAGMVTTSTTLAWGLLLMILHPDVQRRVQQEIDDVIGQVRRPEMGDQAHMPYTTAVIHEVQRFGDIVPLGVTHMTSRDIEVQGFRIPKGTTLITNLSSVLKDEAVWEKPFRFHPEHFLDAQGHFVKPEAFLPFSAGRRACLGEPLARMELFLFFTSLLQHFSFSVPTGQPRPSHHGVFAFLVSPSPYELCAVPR
# How it was run: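 P450-Glo CYP2D6 system: proluciferin substrate converted by enzyme to luciferin, read by luminescence proportional to activity. Enzyme-substrate mix with compound 10 min at room temperature, then NADPH regeneration 1 h before detection reagent.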
# [12] = molecular target: Phospholipid hydroperoxide glutathione peroxidase GPX4 (Homo sapiens) (UniProt P36969); test: Primary qHTS Assay for Inhibitors of Recombinant Selenoprotein Glutathione Peroxidase 4 (GPX4) (AID 1845192; active = well fitted curve in the direction sought with a large enough effect; an effect the other way counts as inactive or inconclusive; also: nearly all actives have a fitted effect of over 65% in size)
# Sequence of Phospholipid hydroperoxide glutathione peroxidase GPX4 (Homo sapiens) (P36969 whole entry, looked up): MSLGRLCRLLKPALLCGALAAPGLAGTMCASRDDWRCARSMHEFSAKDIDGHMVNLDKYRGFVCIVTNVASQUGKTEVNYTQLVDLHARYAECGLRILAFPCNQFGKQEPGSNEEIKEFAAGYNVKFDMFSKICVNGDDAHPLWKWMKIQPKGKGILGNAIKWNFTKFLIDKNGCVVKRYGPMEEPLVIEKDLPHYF
# How it was run: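 qHTS, GR-coupled: GPX4 200 nM + cpd 30 min RT → GSH 1 mM, NADPH 0.5 mM, GR 100 nM → CHP 0.5 mM start; fluor 340/450 at t0 and t15 min; no-enzyme wells as control.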
# [13] = molecular target: Cytochrome P450 2C9 (Homo sapiens) (UniProt P11712); test: Cytochrome P450 family 2 subfamily C member 9 (CYP2C9) small molecule antagonists: luciferase biochemical (cell-free) qHTS assay (AID 1645842; active = well fitted curve in the direction sought with a large enough effect in the repeat runs; an effect the other way counts as inactive or inconclusive; also: % is scaled to controls: 0 for no effect and ±100 for the full control effect; nearly all actives have a fitted effect of over 55% in size)
# Sequence of Cytochrome P450 2C9 (Homo sapiens) (P11712 whole entry, looked up): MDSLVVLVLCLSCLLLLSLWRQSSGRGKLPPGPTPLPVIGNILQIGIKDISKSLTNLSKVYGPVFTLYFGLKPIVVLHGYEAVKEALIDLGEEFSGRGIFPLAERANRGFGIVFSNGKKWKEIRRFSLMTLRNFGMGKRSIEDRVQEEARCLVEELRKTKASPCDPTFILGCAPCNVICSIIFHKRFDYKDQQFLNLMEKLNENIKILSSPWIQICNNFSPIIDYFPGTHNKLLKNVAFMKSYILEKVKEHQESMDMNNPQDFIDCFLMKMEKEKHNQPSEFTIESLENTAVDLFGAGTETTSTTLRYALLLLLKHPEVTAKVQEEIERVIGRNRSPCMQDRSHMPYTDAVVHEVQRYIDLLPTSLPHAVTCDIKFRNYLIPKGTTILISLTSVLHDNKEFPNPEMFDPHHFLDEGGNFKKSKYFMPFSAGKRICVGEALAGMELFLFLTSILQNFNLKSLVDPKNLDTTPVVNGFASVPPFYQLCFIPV
# How it was run: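 P450-Glo CYP2C9 system: proluciferin substrate with enzyme in mix containing 0.4% BSA, 10 min at room temperature, then NADPH regeneration solution added and incubated 1 h at 37C. Detection reagent stopped reaction; luminescence read after 20 min as RLU.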
# [14] = Confirmatory qHTS to identify inhibitors of SARS-CoV-2 cell entry (AID 1645844); also: nearly all actives have a fitted effect of over 45% in size; also: potency is read from the fitted curve at half-maximal effect
# How it was run: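 Using stable human ACE2 Expi293F cells, compounds preincubated 1 hr before spike pseudoparticle infection; luciferase signal after 48 hr at 37C, 5% CO2, normalised to spike PP and no-fusion-protein PP wells.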
# [15] = Primary qHTS to identify inhibitors of SARS-CoV-2 cell entry (AID 1645846); conditions: SARS-CoV-2 pseudovirus cell entry assay, luminescence; also: nearly all actives have a fitted effect of over 45% in size
# How it was run: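 HEK293 cells stably expressing human ACE2, pre-treated 1 h with compound, then infected with MLV particles pseudotyped with Wuhan-Hu-1 spike (C-terminal 19-aa truncation). Luciferase luminescence after 48 h at 37 °C, normalised to spike PP and bald PP.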
# [16] = VSVG counterscreen qHTS to identify inhibitors of SARS-CoV-2 cell entry (AID 1645847); also: % is scaled to controls: 0 for no effect and ±100 for the full control effect; nearly all actives have a fitted effect of over 65% in size
# How it was run: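 HEK293-ACE2 cells (Expi293F, human ACE2) pretreated 1 h with compound, then infected with MLV-based VSV-G pseudotyped particles for 48 h at 37 C; luciferase luminescence normalized to VSV-G PP and bald PP wells.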
smiles,measurement,setting,value
C[C@H]1O[C@@H](O[C@H]2[C@@H](O)C[C@H](O[C@H]3[C@@H](O)C[C@H](O[C@H]4CC[C@@]5(C)[C@H](CC[C@@H]6[C@@H]5C[C@@H](O)[C@]5(C)[C@@H](C7=CC(=O)OC7)CC[C@]65O)C4)O[C@@H]3C)O[C@@H]2C)C[C@H](O)[C@@H]1O,Potency,[1],1 µM (active)
same,activation,[2],-4.19% (inactive)
COc1cc(CNC(=O)CCCC/C=C/C(C)C)ccc1O,"activity change, negative = inhibition",[3]; at 57.5 µM (top of the series),-5.1% (inactive) and 0.692% (inactive)
same,max response,[3]; measured here: cell count channel max response,-0.801% and 21.3%
same,max response,[3]; measured here: lipid channel max response,-2.34% and 21.8%
same,activation,[2],-2.84% (inactive) and 4.77% (inactive)
same,outcome,[4],inactive
same,outcome,[5],inactive
same,Potency,[6],9.07 µM (active)
same,Potency,[7],42.2 µM (active)
same,outcome,[8],inactive
CO[C@H](C(=O)[C@@H](O)[C@@H](C)O)C1Cc2cc3cc(O[C@H]4C[C@@H](O[C@H]5C[C@@H](O)[C@H](O)[C@@H](C)O5)[C@@H](O)[C@@H](C)O4)c(C)c(O)c3c(O)c2C(=O)[C@H]1O[C@H]1C[C@@H](O[C@H]2C[C@@H](O[C@H]3C[C@](C)(O)[C@H](O)[C@@H](C)O3)[C@H](O)[C@@H](C)O2)[C@H](O)[C@@H](C)O1 (stereo partly drawn),Potency,[9],0.833 µM (active)
"CCCCCOc1ccc(-c2ccc(-c3ccc(C(=O)NC4CC(O)C(O)NC(=O)C5C(O)C(C)CN5C(=O)C(C(C)O)NC(=O)C(C(O)C(O)c5ccc(O)cc5)NC(=O)C5CC(O)CN5C(=O)C(C(C)O)NC4=O)cc3)cc2)cc1 (stereo not drawn) ({pTerphenylCO(4''-OnC5H11)}-[ξOrn(4,5-diOH)]T[Hyp][ξhTyr(βξ-OH,γξ-OH)]T[ξPro(3ξ-OH,4ξ-Me)]; lactam 1-C; configuration not given here)",Potency,[10],inactive
OCCOc1ccc(/C(=C(/CCCl)c2ccccc2)c2ccccc2)cc1,Potency,[10],inactive
C[C@@]12CCCCC[C@@H](Cc3ccc(O)cc31)[C@H]2N,Potency,[11],16.9 µM (active)
same,Potency,[12],inactive
NCCS[As](SCCN)c1ccc(Nc2nc(N)nc(N)n2)cc1,Potency,[11],inactive
same,Potency,[13],inactive
CO[C@H]1C[C@H](O[C@@H]2[C@H](C)O[C@H](O[C@@H]3/C(C)=C/C[C@@H]4C[C@@H](C[C@]5(C=C[C@H](C)[C@@H](C6CCCCC6)O5)O4)OC(=O)[C@@H]4C=C(C)C(O)[C@H]5OC/C(=C\C=C\[C@@H]3C)[C@]54O)C[C@@H]2OC)O[C@@H](C)[C@@H]1O (stereo partly drawn),Potency,[14],2.71 µM (active)
CN(C)C(=O)c1cc2cnc(Nc3ccc(N4CCNCC4)cn3)nc2n1C1CCCC1,Potency,[14],inactive
same,"activity change, negative = inhibition",[15]; at 27.1 µM (top of the series),-19.2%
same,"activity change, negative = inhibition",[15]; at 57.1 µM (top of the series),-45.9%
same,Potency,[16],inactive
